# Screening data as filed in PubChem.
# Rows were chosen to be rich in hits. Some 0.56% of all compounds tested hit in one or more screens of this group.
# EPAC1 ag: EPAC1 (human) agonism. AID 720707. EPAC1 agonist qHTS, biochemical assay; response scale: 100% = response to 6.5 mM cAMP. actives 0.073% (n = 360,000). Potency, µM (titrated, usually from 154 µM), inactives show at the top dose activation, usual class: activators. O95398; further: potency means the concentration at half of the fitted maximal effect; nearly all actives have a fitted effect of over 60% in size
#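 Read-out is the fluorescence drop as BODIPY-GDP leaves Rap1B (480 nm excitation, 540 nm emission), recorded every 5 minutes over 30 minutes. Reactions held 100 nM EPAC1, 250 nM Rap1B–BODIPY-GDP and 50 uM GDP, with 6.5 mM cAMP setting full activation.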
# EPAC1 antagonist: EPAC1 (human) antagonism; O95398; EPAC1 GEF assay, Rap1b-BODIPY-GDP exchange fluorescence; Potency, µM (titrated, usually from 115 µM), for the others: top-dose activity change, negative = inhibition, hits mostly inhibitors; actives 0.14% (n = 360,000);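 further: potency means the concentration at half of the fitted maximal effect; plate controls were vehicle for no effect and positive control for full effect; nearly all actives have a fitted effect of over 50% in size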
# LDHA inh: LDHA (human) enzyme inhibition; P00338; purified LDHA, NADH/diaphorase-resazurin fluorescence; stronger effect = lower value; activity change, % (values are at about 110 or 230 µM); actives 0.15% (n = 480,000); in the data active means activity change below about -30%; inconclusive means mostly about -25% to -30%;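 further: plate controls were DMSO wells for no effect and wells without enzyme for full effect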
#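 Human LDH5 at 2 nM final in Tris HCl pH 7.4 with 0.06 mM NADH and 0.2 mM pyruvate, reacted 5 minutes at room temperature. Remaining NADH coupled via diaphorase/resazurin; resorufin fluorescence read at 0 and 20 minutes, normalized to enzyme-free and DMSO wells.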
# USP1-UAF1 inh: blocks the human USP1/UAF1 deubiquitinase complex; O94782; recombinant USP1/UAF1, Ub-Rhodamine cleavage fluorescence; Potency, µM (highest dose often 57.1 µM), for inactives: at the highest dose activity change, negative = inhibition, actives largely listed as inhibitors; actives 0.23% (n = 390,000); AID 743255; further: potency means the concentration at half of the fitted maximal effect; on the % scale 0 is the no-effect control and ±100 the full control effect; nearly all actives have a fitted effect of over 60% in size
# Target sequence (O94782 whole entry, looked up): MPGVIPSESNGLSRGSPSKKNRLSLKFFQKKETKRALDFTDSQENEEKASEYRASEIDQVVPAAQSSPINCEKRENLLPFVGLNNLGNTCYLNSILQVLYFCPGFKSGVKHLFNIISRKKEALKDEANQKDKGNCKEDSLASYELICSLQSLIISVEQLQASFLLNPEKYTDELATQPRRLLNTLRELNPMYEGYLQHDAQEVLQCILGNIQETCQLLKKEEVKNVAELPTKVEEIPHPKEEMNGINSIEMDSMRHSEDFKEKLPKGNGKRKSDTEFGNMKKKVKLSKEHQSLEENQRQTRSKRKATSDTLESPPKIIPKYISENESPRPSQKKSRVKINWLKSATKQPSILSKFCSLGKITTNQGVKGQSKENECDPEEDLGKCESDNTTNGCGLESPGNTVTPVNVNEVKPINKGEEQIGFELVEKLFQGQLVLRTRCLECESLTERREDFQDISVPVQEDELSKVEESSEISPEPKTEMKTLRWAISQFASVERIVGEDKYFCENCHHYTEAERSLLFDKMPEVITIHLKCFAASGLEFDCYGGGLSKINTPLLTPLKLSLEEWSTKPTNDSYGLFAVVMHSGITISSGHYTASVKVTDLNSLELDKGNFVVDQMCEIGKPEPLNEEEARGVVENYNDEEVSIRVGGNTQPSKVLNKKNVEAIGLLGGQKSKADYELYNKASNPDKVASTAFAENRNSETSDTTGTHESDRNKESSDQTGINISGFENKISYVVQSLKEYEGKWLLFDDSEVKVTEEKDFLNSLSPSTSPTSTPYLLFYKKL
#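 High-throughput fluorogenic screen: 1nM USP1/UAF1 complex, Ub-Rho substrate 150nM final, 50mM HEPES pH 7.8 with 0.5mM EDTA, 0.1 mg/ml BSA, 1mM TCEP and 0.01% Tween-20.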
# EPAC2 ag: agonists of human EPAC2 (RAPGEF4). Q8WZA2. EPAC2 activation, biochemical qHTS; response scale: 100% = 6.5 mM cAMP response. Potency, µM (series often up to 154 µM), without a hit: at the highest dose activation, usual class: activators. actives 0.079% (n = 360,000); further: potency means the concentration at half of the fitted maximal effect; nearly all actives have a fitted effect of over 50% in size
#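 Readout is BODIPY fluorescence (480 nm excitation, 540 nm emission), which falls as labeled GDP is exchanged off Rap1B. EPAC2 at 100 nM acted on 250 nM RAP1B-BODIPY-GDP with 50 uM GDP present.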
# EPAC2 antagonist: antagonists of human EPAC2; Q8WZA2; EPAC2 GEF exchange of Rap1B-BODIPY-GDP, fluorescence; AID 720708; actives 0.18% (n = 360,000); Potency, µM (doses to about 114 µM), without a hit: top-dose activity, negative = inhibition, usual class: inhibitors; further: potency means the concentration at half of the fitted maximal effect; on the % scale 0 is the no-effect control and ±100 the full control effect; nearly all actives have a fitted effect of over 45% in size
# * hit, by the source's call; i = inactive; ? = inconclusive; / = no result given; ! = not active in a repeat. Unless noted, the call rests on the fitted dose curve; in most records, active means well fitted curve in the direction sought with a large enough effect; inconclusive means small, poorly fitted or top-dose-only effect, or another doubt; inactive means no such curve, though single readings can be large; an effect the other way counts as inactive or inconclusive.
SMILES,EPAC1 ag,EPAC1 antagonist,LDHA inh,USP1-UAF1 inh,EPAC2 ag,EPAC2 antagonist
CCOc1ccc(NC(=O)CCCn2c(=O)c3cccn3c3ccccc32)cc1,/,/,-31*,/,/,/
CN1CCCN(C2C3CC4CC(C3)CC2C4)CC1 (stereo unspecified),9%,12%,-17,-7%,-1%,3%
Cc1occc1-c1nnc(SCC(=O)c2ccc3c(c2)NC(=O)CO3)o1,/,/,-4,/,/,/
Nc1ccc(N2CCOCC2)c2nonc12,0%,?,17,18µM*,14%,?
CCN1CCN(Cc2c(O)ccc3c(=O)c(-c4ccccc4OC)coc23)CC1,6%,-4%,-3,-9%,6%,0%
Oc1ccc(/C=N/N=C/c2ccc(O)c(O)c2)cc1O,9%,?,17,-17%,3%,8%
CCCC(=O)N1CCc2cc(OC)c(OC)cc2C1COc1ccccc1OC (stereo unspecified),-4%,11%,0,-24%,6%,-4%
O=C(/C=C/c1ccco1)Nc1cccc(C(=O)Nc2ccccc2C(=O)O)c1,-8%,50µM*,?,-19%,-7%,-9%
C#CCOCCOCCOCCNc1nc(N2CCN(C(=O)CCCCCCCCCCNC(=O)[C@H](CCCCN)n3cc(C)nn3)CC2)nc(N2CCN(C(=O)CCCCCCCCCCNC(=O)[C@H](CCCN=C(N)N)n3cc(C[C@@H](C)CC)nn3)CC2)n1,5%,50µM*,0,?,19%,-21%
O=C(O)c1cc2c(ncc3c(=O)n(-c4ccccc4)[nH]c32)s1,-14%,-11%,-35*,/,1%,-10%
CC(C)C(C(=O)O)N1C(=O)/C(=C/C=C/c2ccco2)SC1=S (stereo unspecified),9%,56µM*,15,?,1%,-18%
O=C(O)c1ccc2c(c1)[C@@H]1C=CC[C@@H]1[C@H](c1ccccn1)N2,8%,5%,42,32µM*,12%,1%
CCOC(=O)c1sc(N2C(=O)C(O)=C(C(=O)c3ccco3)C2c2cccc([N+](=O)[O-])c2)nc1C (stereo unspecified),-9%,22µM*,-8,-24%,-14%,9%
CS(=O)(=O)Nc1ccc(C2=NN(C(=O)c3ccco3)C(c3ccco3)C2)cc1 (stereo unspecified),-3%,-7%,-8,-14%,3%,-1%
O=C(Nc1cccc(Cl)c1)c1ccc2c(c1)CCN2S(=O)(=O)c1ccccc1,/,/,1,-22%,/,/
Cc1ccc(NC(=O)/C(=C/C=C/c2ccccc2)NC(=O)c2ccccc2)cc1,-2%,4%,-9,-14%,-15%,-6%
CCc1ccc(S(=O)(=O)/N=C2\C=C(Nc3cccc(C(=O)O)c3)C(=O)c3ccccc32)cc1,-8%,?,46,5.6µM*,4%,?
O=C(CSc1ncccn1)N1CCN(C(=O)CSc2ncccn2)CC1,14%,-4%,-9,-16%,2%,-2%
CC1CCN(Cc2c(O)ccc3c2O/C(=C\c2ccco2)C3=O)CC1,17%,-14%,9,32µM*,-34%,25%
NC1=C(Br)C(=O)c2ncccc2C1=O,-1%,?,41,4.5µM*,13%,?
COC(=O)C(C)Oc1ccc2c(-c3ccccc3)cc(=O)oc2c1 (stereo unspecified),/,/,-32*,/,/,/
O=C(Cc1c(Cl)cccc1Cl)Nc1ccc(S(=O)(=O)Nc2ncccn2)cc1,10%,8%,-8,?,4%,10µM*
CCNC1=C(Cl)C(=O)c2ccccc2C1=O,-4%,-9%,7,?,-6%,-4%
O=C(Nc1ccc(Cc2ccc(NC(=O)Nc3cccnc3)cc2)cc1)Nc1cccnc1,1%,4%,-4,-27%,4%,-1%
N#Cc1c(C(F)(F)F)cc(-c2ccc(Cl)cc2)[nH]c1=O,-15%,40µM*,-5,-17%,-2%,-9%
SMILES,EPAC1 ag,EPAC1 antagonist,LDHA inh,USP1-UAF1 inh,EPAC2 ag,EPAC2 antagonist
Cc1ccc(-c2cc(C(F)F)n3nc(C)c(Br)c3n2)cc1,/,/,-34*,/,/,/
COc1cccc(C2=NN(C(=O)c3ccco3)C(c3ccco3)C2)c1 (stereo unspecified),13%,7%,-2,-18%,6%,14µM*
NC(=O)c1sc(=S)n2c1[nH]c(=O)c1sccc12,10%,?,-6,-21%,-4%,40µM*
O=c1cc(-c2ccccc2Cl)oc2ccc([N+](=O)[O-])c(O)c12,-6%,7%,5,-6%,3%,-13%
C=CCNC(=O)c1c(Br)cnn1-c1ccc(C)cc1,3%,0%,-6,-25%,1%,9%
CN(N=Nc1cccc([N+](=O)[O-])c1)c1ccccc1,27%,-5%,1,-19%,4%,-14%
CCc1cc(=O)oc2cc(C)cc(OCC(=O)N[C@@H](CSCc3ccccc3)C(=O)O)c12,-20%,-16%,-6,10%,7%,56µM*
CN1CCS/C1=C/C=C1\SC(=S)N(CC(=O)O)C1=O,?,-22%,7,25µM*,15%,?
Oc1ccccc1C=NNC(=S)NN=Cc1ccccc1O,9%,79µM*,0,-10%,12%,4%
CCc1c(C2(O)CCCCC2)[nH]c2cnccc12,0%,?,-7,19%,9%,8%
Cc1cc(C)c(NC(=O)Cn2cc(S(=O)(=O)Cc3ccccc3F)c3ccccc32)c(C)c1,/,/,-31*,-9%,/,/
CCOC(=O)c1cccc(NC(=O)NC(C)c2c(-n3cccc3)sc3c2CCN(C)C3)c1 (stereo unspecified),/,/,-6,?,/,/
CCCN1C(=O)S/C(=C/c2ccc(N3CCOCC3)o2)C1=O,79µM*,42%,24,28µM*,112µM*,22%
CC1=CC(C)(C)N(C(=O)CCl)c2ccccc21,1%,-9%,-1,-11%,6%,?
Cc1cc(OC(=O)c2ccco2)c(Sc2ccccc2[N+](=O)[O-])c(=O)o1,4%,6%,-106*,-15%,9%,-7%
Cc1cccc(Nc2nc(-c3ccc4c(c3)CCN4S(C)(=O)=O)cs2)c1,/,/,0,/,/,/
COc1ccc(-c2cn3nc(N4CCCC(C(=O)Nc5ccc(C)c(C)c5)C4)sc3n2)cc1 (stereo unspecified),/,/,-13,-21%,/,/
O=S(=O)(NCc1ccc(Cn2cccn2)cc1)c1ccc(C(F)(F)F)cc1,/,/,-9,/,/,/
COC(=O)C1=C(C)NC(=O)CC1C(=O)Nc1ccc(Cl)cc1 (stereo unspecified),/,/,-65*,/,/,/
Cc1ccc2c(C)c(CCC(=O)Nc3ccc(F)c(Cl)c3)c(=O)oc2c1,/,/,0,/,/,/
Cc1ccc(C(C)C)c(OCC(=O)Nc2ccc3oc(C)nc3c2)c1,/,/,0,/,/,/
O=C1Nc2c(Cl)cc(Cl)cc2C1=O,7%,?,37,28µM*,1%,?
